A selection: hits, their analogues and other compounds. The true share with any hit is near 7.5%.
KinaseGlo FLuc: Counterscreen for Luciferase (Kinase-Glo TM) Inhibition; Potency, µM (titrated, usually from 38.3 µM), hits mostly inhibitors; Kinase-Glo luciferase, ATP luminescence, 8 min; 0.28% of 200,000 active; also: nearly all actives have a fitted effect of over 60% in size
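Luminescence was the read-out, taken after 8-minute incubation at ambient temperature. Luciferase turned over luciferin with 10 uM ATP in imidazole pH 7.2 buffer containing KCl, MgCl2, Tween 20 and BSA.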
Rab9 prom act: qHTS Assay for Rab9 Promoter Activators; 2.8% of 320,000 active; AID 485297, 2010; Huh7 Rab9 promoter-luciferase reporter, luminescence, 24 h; Potency, µM (series often up to 9.22 µM), actives largely listed as activators; also: nearly all actives have a fitted effect of over 60% in size
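Stable Rab9-luc Huh7, 1500 cells/well, 2 h settle; cmpd in DMSO, 24 h, 37 °C/5% CO2; luciferase reagent 10 min RT; luminescence.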
FLuc modulator: qHTS profiling assay for firefly luciferase inhibitor/activator using purifed enzyme and Km concentrations of substrates (counterscreen for miR-21 project); Luciferin 4-monooxygenase (Photinus pyralis), P08659; purified FLuc, Km substrates, luminescence inhibition; Potency, µM (doses to about 57.5 µM), most hits filed as inhibitors; 6.9% of 360,000 active; AID 588342, 2011; also: nearly all actives have a fitted effect of over 55% in size
Target sequence (P08659 whole entry, looked up): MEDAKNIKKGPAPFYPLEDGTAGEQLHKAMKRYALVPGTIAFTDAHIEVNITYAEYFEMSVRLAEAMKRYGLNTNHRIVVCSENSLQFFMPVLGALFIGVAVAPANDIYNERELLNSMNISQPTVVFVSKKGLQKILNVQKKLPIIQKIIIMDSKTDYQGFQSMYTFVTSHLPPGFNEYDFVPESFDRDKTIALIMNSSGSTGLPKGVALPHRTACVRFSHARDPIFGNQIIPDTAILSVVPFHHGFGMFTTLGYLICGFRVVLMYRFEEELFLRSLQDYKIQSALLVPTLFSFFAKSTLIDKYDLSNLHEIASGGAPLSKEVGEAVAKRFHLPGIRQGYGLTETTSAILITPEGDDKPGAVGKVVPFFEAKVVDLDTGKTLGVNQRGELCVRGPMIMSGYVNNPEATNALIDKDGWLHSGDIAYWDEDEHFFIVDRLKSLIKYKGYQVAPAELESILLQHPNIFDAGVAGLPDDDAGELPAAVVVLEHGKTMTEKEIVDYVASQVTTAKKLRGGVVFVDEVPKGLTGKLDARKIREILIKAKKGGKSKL
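Purified P. pyralis luciferase (10nM final) with 10uM D-luciferin and 10uM ATP (Km levels) in 50mM Tris acetate pH 7.5, 10mM Mg acetate, 0.01% Tween-20, 0.05% BSA; qHTS 6-point titration, ~60 µM downward; luminescence read.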
ELG1 genotoxic: qHTS screen for small molecules that induce genotoxicity in human embryonic kidney (HEK293T) cells expressing luciferase-tagged ELG1; HEK293T ELG1-luciferase reporter, luminescence, 16 h; AID 504466, 2011; 1.3% of 330,000 active; Potency, µM (series often up to 46 µM), usual class: activators; also: nearly all actives have a fitted effect of over 60% in size
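Genotoxic stress is detected as increased luminescence from luciferase-tagged ELG1 in HEK293T cells, measured with ONE-Glo after a 16 hr treatment at 37 °C.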
NPC1 promoter act: qHTS Assay for NPC1 Promoter Activators | 2.4% of 320,000 active | Huh7 NPC1 promoter luciferase reporter, 24 h | Potency, µM (highest dose often 9.22 µM), hits mostly activators; also: nearly all actives have a fitted effect of over 60% in size
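In 1536-well qHTS, Huh7 cells harboring an NPC1 promoter–luciferase construct received compound for 24 h; activation was quantified by luminescence following luciferase reagent addition.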
SMN2 splice up: qHTS Assay for Enhancers of SMN2 Splice Variant Expression. HEK293 SMN2-luciferase splicing reporter, luminescence, 30-36 h. 2.8% of 210,000 active. AID 1458, 2008. Potency, µM (top dose mostly 46.1 µM), usual class: activators; also: nearly all actives have a fitted effect of over 55% in size
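HEK293 cells carry an SMN2 minigene-luciferase reporter in which exon 7 inclusion puts luciferase in frame. Cells were seeded at 2000 cells/well, attached for 10-12 hours, then exposed to compounds for 30-36 hours at 37C before ONE-Glo luminescence.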
Of the large screens only hits and unclear results are named; the others gave an inactive call. Calls follow the shape of the dose curve; as a rule, active = well fitted curve in the direction sought with a large enough effect; inconclusive = small, poorly fitted or top-dose-only effect, or another doubt; inactive = no such curve, though single readings can be large; an effect the other way counts as inactive or inconclusive.

O=C1/C(=C/c2cccnc2)Cc2ccc(Cl)cc21	FLuc modulator 12µM (no result: KinaseGlo FLuc, SMN2 splice up)
Cn1c(NCCCCO)nc2c1c(=O)n(Cc1ccc(Cl)cc1)c(=O)n2C	none (no result: KinaseGlo FLuc, Rab9 prom act, ELG1 genotoxic, NPC1 promoter act)
CCc1ccc(Nc2ncnc3nc[nH]c23)cc1	Rab9 prom act 2µM, FLuc modulator 11µM, ELG1 genotoxic inconclusive, NPC1 promoter act 2.2µM (no result: KinaseGlo FLuc, SMN2 splice up)
Cc1[nH]c2ccccc2c1/C=N/Nc1nc(Nc2ccc(F)cc2)nc(N2CCOCC2)n1	FLuc modulator 17µM
COc1ccc2nc(SCC(C)=O)c(C#N)cc2c1	Rab9 prom act 1µM, FLuc modulator 1.07µM, ELG1 genotoxic 2.06µM, NPC1 promoter act inconclusive, SMN2 splice up 2µM
CCCC(NC(=O)C(C)Sc1nnnn1C1CC1)c1ccccc1 (stereo not drawn)	none (no result: KinaseGlo FLuc, SMN2 splice up)
CCC(Sc1nc2ccncc2[nH]1)C(=O)Nc1cc(C)ccc1C (stereo not drawn)	none (no result: KinaseGlo FLuc, Rab9 prom act, ELG1 genotoxic, NPC1 promoter act)
COc1ccc(S(=O)(=O)N2CCN(C(=O)CCNC(=O)c3ccccc3Cl)CC2)cc1	none (no result: KinaseGlo FLuc, FLuc modulator, SMN2 splice up)
O=C(Nc1ccc2ccccc2c1)c1ccc(Br)o1	Rab9 prom act 3.5µM, FLuc modulator 5.4µM, ELG1 genotoxic inconclusive, NPC1 promoter act 3.5µM (no result: KinaseGlo FLuc, SMN2 splice up)
CC(C)c1cc(C(=O)N/N=C/c2ccoc2)cs1	Rab9 prom act inconclusive, FLuc modulator 12µM, ELG1 genotoxic inconclusive, NPC1 promoter act inconclusive (no result: KinaseGlo FLuc, SMN2 splice up)
CC(=O)Oc1ccc(/C=C2\N=C(C3CCCCC3)OC2=O)cc1	FLuc modulator 17µM
O=C1N/C(=N/N=C/c2ccc(F)cc2)SC1c1ccccc1 (stereo not drawn)	FLuc modulator 15µM (no result: KinaseGlo FLuc, SMN2 splice up)
CCSc1ncc(Cl)c(C(=O)Nc2nc3ccc(Cl)cc3s2)n1	FLuc modulator inconclusive (no result: KinaseGlo FLuc, Rab9 prom act, ELG1 genotoxic, NPC1 promoter act)
C/C(=N/NC(=O)c1ccc2c(c1)OCO2)c1ccc(Br)s1	Rab9 prom act 3.5µM, ELG1 genotoxic inconclusive, NPC1 promoter act inconclusive (no result: KinaseGlo FLuc, SMN2 splice up)
Cc1nc2ccc(-c3ccccc3)cc2o1	FLuc modulator 16.9µM
CCOC(=O)Cc1ccc(NC(=O)NC(C)c2c(-n3cccc3)sc(C)c2C)cc1 (stereo not drawn)	none (no result: KinaseGlo FLuc, Rab9 prom act, ELG1 genotoxic, NPC1 promoter act)
CCn1c(CNC(=O)c2ccc(OC)cc2)nnc1SCC(=O)Nc1cc(C)ccc1C	none (no result: KinaseGlo FLuc, Rab9 prom act, ELG1 genotoxic, NPC1 promoter act)
C/C(=N\Nc1ccc(C(=O)O)cc1)c1ccc(S(=O)(=O)NCc2ccco2)cc1	Rab9 prom act inconclusive, FLuc modulator 16.9µM (no result: KinaseGlo FLuc, SMN2 splice up)
CCOC(=O)c1cccc(NC(=O)C(C)n2c(C)c3cnn(-c4ccccc4)c(=O)c3c2C)c1 (stereo not drawn)	none (no result: KinaseGlo FLuc, Rab9 prom act, ELG1 genotoxic, NPC1 promoter act)
CC(C)(C)c1ccc(C(=O)Nc2ccc(C(=O)NCc3cccnc3)cc2)cc1	FLuc modulator 12µM (no result: KinaseGlo FLuc, SMN2 splice up)
COc1ccc(-c2cn(-c3ccc(C)cc3)c(S(=O)(=O)CC(=O)Nc3ccccc3)n2)cc1	FLuc modulator inconclusive, SMN2 splice up 13µM (no result: KinaseGlo FLuc, Rab9 prom act, ELG1 genotoxic, NPC1 promoter act)
COc1ccc(C(=S)Nc2ccc(N(C)C)cc2)cc1	Rab9 prom act 2.8µM, FLuc modulator 1.5µM, ELG1 genotoxic inconclusive, NPC1 promoter act 3.2µM, SMN2 splice up 11µM
O=[N+]([O-])c1nn(-c2ccc3c(c2)OCCO3)n(O)c1=NC1CCCCCC1	Rab9 prom act inconclusive, FLuc modulator 16.9µM, ELG1 genotoxic inconclusive
CCN1CCN(Cc2ccc(NC(=O)c3cc(NC(=O)C(=O)c4c[nH]c5ccccc45)cc(OC)c3)cc2C(F)(F)F)CC1	FLuc modulator 9.53µM (no result: KinaseGlo FLuc, SMN2 splice up)
Cn1cc(C(=O)NS(=O)(=O)Nc2ccc(Br)cc2)c2ccccc21	none (no result: KinaseGlo FLuc, SMN2 splice up)
CCCOc1ccc(C(=O)CCNc2cccc(Cl)c2)cc1	none
COC(OC)c1ccnc(-c2ccc(OC(=O)c3ccccc3)cc2)n1	FLuc modulator 17µM
